This is an account of results in PubChem BioAssay AID1159580 (chemical genetic matrix, 2015).

A short description of this experiment: chemical genetic growth profiling, strain panel (AID 1159580).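 Also: tested at 20 µM; growth read once vehicle control cultures reached saturation at 30 °C; 1 = growth at the plate median or of vehicle wells; lower values mean less growth of the strain.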 The note with it: growth OD.
[1] abbreviates: S. cerevisiae deletion strains, locus YAL040C, strain CLN3, active compounds read low.
Setting [2] is: S. cerevisiae deletion strains, locus YCL061C, strain MRC1 (second series), active compounds read low.
[3] abbreviates: S. cerevisiae deletion strains, locus YDR150W, strain NUM1, active compounds read low.
Where [4] appears, read: S. cerevisiae deletion strains, locus YDR363W, strain ESC2, active compounds read low.
[5] abbreviates: S. cerevisiae deletion strains, locus YER002W, strain NOP16, active compounds read low.
The mark [6] stands for this setting: S. cerevisiae deletion strains, locus YGR229C, strain SMI1, active compounds read low.
The mark [7] stands for this setting: S. cerevisiae deletion strains, locus YJR075W, strain HOC1, active compounds read low.
The mark [8] stands for this setting: S. cerevisiae deletion strains, locus YMR307W, strain GAS1, active compounds read low.
Where [9] appears, read: S. cerevisiae deletion strains, locus YNL175C, strain NOP13, active compounds read low.
Setting [10] is: S. cerevisiae deletion strains, locus YNL197C, strain WHI3, active compounds read low.
[11] abbreviates: S. cerevisiae deletion strains, locus YNL224C, strain SQS1, active compounds read low.
Setting [12] is: S. cerevisiae deletion strains, locus YNL322C, strain KRE1, active compounds read low.
Setting [13] is: S. cerevisiae deletion strains, locus YOR083W, strain WHI5 (second series), active compounds read low.
The mark [14] stands for this setting: S. cerevisiae deletion strains, locus YPL055C, strain LGE1, active compounds read low.
[15] abbreviates: S. cerevisiae deletion strains, locus YPL241C, strain CIN2, active compounds read low.
The mark [16] stands for this setting: S. cerevisiae deletion strains, locus YAL013W, strain DEP1, active compounds read low.
Setting [17] is: S. cerevisiae deletion strains, locus YHR030C, strain SLT2, active compounds read low.

Hit rate of the full screen: of about 5,500 compounds, about 2,000 (36%) were called active. About 18% were inconclusive and are not listed. Some of the results follow. Values without a mark were called inactive. Rule as the data show it: active = normalized growth mostly below about 0.91 (no sharp cut-off); inconclusive = no clear call, values can overlap the other calls; inactive = mostly above about 0.92.

Consider `CCCCNc1c(C(=O)OCC)c(C)nc2c1cnn2CC`, for which the normalized growth runs as follows: under setting [1], 0.933; under setting [2], 0.998; under setting [3], 0.999; under setting [4], 1.01; under setting [5], 0.998; under setting [6], 1.01. Besides, the normalized growth was 1.01 under setting [7]; 0.998 under setting [8]; 0.959 (S. cerevisiae deletion strains, locus YNL128W, strain TEP1, active compounds read low); 0.941 under setting [9]; 0.947 under setting [10]; 0.951 under setting [11]. Further, the normalized growth under setting [12] was 1, the normalized growth under setting [13] is 0.845 (active), the normalized growth under setting [14] is 1.01 and the normalized growth under setting [15] was 0.993.

Turning to `CCOC(=O)c1cnc2cc(C)nn2c1C`, the normalized growth reads like this: under setting [16], 0.994; (S. cerevisiae deletion strains, locus YBR229C, strain ROT2, active compounds read low) 0.994; (S. cerevisiae deletion strains, locus YCL061C, strain MRC1, active compounds read low) 0.999; (S. cerevisiae deletion strains, locus YDL101C, strain DUN1, active compounds read low) 0.997; under setting [3], 0.964; (S. cerevisiae deletion strains, locus YEL061C, strain CIN8, active compounds read low) 0.997. Also, the normalized growth is 1 (S. cerevisiae deletion strains, locus YGR078C, strain PAC10, active compounds read low); 0.983 under setting [6]; 0.986 under setting [17]; 1.01 (S. cerevisiae deletion strains, locus YHR087W, strain rtc3, active compounds read low); 1.01 (S. cerevisiae deletion strains, locus YJL187C, strain SWE1, active compounds read low); 1.01 (S. cerevisiae deletion strains, locus YJR043C, strain POL32, active compounds read low). Besides, the normalized growth was 0.998 under setting [7]; 0.992 (S. cerevisiae deletion strains, locus YKL190W, strain CNB1, active compounds read low); 0.987 (S. cerevisiae deletion strains, locus YLR039C, strain RIC1, active compounds read low); 1 (S. cerevisiae deletion strains, locus YLR058C, strain SHM2 (second series), active compounds read low); 0.944 (S. cerevisiae deletion strains, locus YLR085C, strain ARP6, active compounds read low); 0.99 (S. cerevisiae deletion strains, locus YLR262C, strain YPT6, active compounds read low). For the same compound, the normalized growth reads like this: (S. cerevisiae deletion strains, locus YML094W, strain GIM5, active compounds read low) 0.953; (S. cerevisiae deletion strains, locus YMR219W, strain ESC1, active compounds read low) 0.991; (S. cerevisiae deletion strains, locus YMR263W, strain SAP30, active compounds read low) 1; (S. cerevisiae deletion strains, locus YNL298W, strain CLA4 (second series), active compounds read low) 0.996; under setting [12], 0.994; (S. cerevisiae deletion strains, locus YNR030W, strain Alg12, active compounds read low) 0.981. Moreover, the normalized growth was 0.965 (S. cerevisiae deletion strains, locus YOL006C, strain TOP1, active compounds read low); 0.909 under setting [14]; 0.956 under setting [15]; 1.01 (S. cerevisiae deletion strains, locus YPR135W, strain CTF4, active compounds read low); 0.991 (S. cerevisiae strains, strain wild type, active compounds read low).

For `CCOC(=O)c1cnc2c(cnn2CC)c1NN=C(C)C`, the normalized growth is 0.918 under setting [16]; 1.01 under setting [1]; 0.943 (active) under setting [2]; 0.918 under setting [4]; 0.959 under setting [5]; 0.76 (active) under setting [6]. The normalized growth was 0.856 (active) under setting [8]; 0.909 (S. cerevisiae deletion strains, locus YNL153C, strain GIM3, active compounds read low); 0.961 under setting [9]; 0.976 under setting [10]; 0.97 under setting [11]; 0.844 (active) under setting [13]. Further, the normalized growth was 0.966 under setting [14] and 0.964 under setting [15].

Regarding `CC[N+](C)(CC)CCOC(=O)C(O)(c1ccccc1)C1CCCCC1` (configuration not stated), the normalized growth was 0.989 under setting [17]; 1 (S. cerevisiae deletion strains, locus YHR079C, strain IRE1, active compounds read low); 0.982 (S. cerevisiae deletion strains, locus YJL095W, strain BCK1, active compounds read low); 0.901 (S. cerevisiae deletion strains, locus YJR066W, strain TOR1, active compounds read low); 1.03 (S. cerevisiae deletion strains, locus YLR113W, strain HOG1, active compounds read low); 0.913 (S. cerevisiae deletion strains, locus YNL183C, strain NPR1, active compounds read low). Further, the normalized growth (S. cerevisiae deletion strains, locus YOR231W, strain MKK1, active compounds read low) is 0.988 and the normalized growth (S. cerevisiae deletion strains, locus YPL256C, strain CLN2, active compounds read low) was 0.989.
